{"source": "ChEMBL document CHEMBL1157539", "about": "“Thousands of chemical starting points for antimalarial lead identification” (Nature, 2010)", "type_in_all_cases": "functional", "key": {"[1]": {"system": "Plasmodium falciparum", "experiment": "GSK_TCMDC: Inhibition of Plasmodium falciparum 3D7 in whole red blood cells, using parasite LDH activity as an index of growth. Test compounds present at 2uM"}, "[2]": {"system": "Plasmodium falciparum", "experiment": "GSK_TCMDC: Inhibition of Plasmodium falciparum Dd2 in whole red blood cells, using parasite LDH activity as an index of growth. Test compounds present at 2uM"}, "[3]": {"system": "HepG2", "experiment": "GSK_TCMDC: Percent inhibition of human HepG2 cell line. Test compounds present at 10uM."}}}
{"smiles": "O=C(Nc1ccc(-c2nc3ccccc3[nH]2)cc1)c1ccc(Cl)s1", "values": [{"measurement": "Inhibition", "setting": "[1]", "value": 99, "unit": "%"}, {"measurement": "Inhibition", "setting": "[2]", "value": 34, "unit": "%"}, {"measurement": "Inhibition", "setting": "[3]", "value": 16, "unit": "%"}]}
{"smiles": "CN1CCC(C(=O)N(Cc2ccc(-c3ccc(CNCCc4ccc(S(C)(=O)=O)cc4)cn3)cc2)C2Cc3ccccc3C2)CC1.O=C(O)C(F)(F)F", "values": [{"measurement": "Inhibition", "setting": "[1]", "value": 98, "unit": "%"}, {"measurement": "Inhibition", "setting": "[2]", "value": 49, "unit": "%"}, {"measurement": "Inhibition", "setting": "[3]", "value": 21, "unit": "%"}]}
{"smiles": "CCCCN(C(=O)c1ccccc1Cl)c1nnc(-c2ccccc2C)s1", "values": [{"measurement": "Inhibition", "setting": "[1]", "value": 90, "unit": "%"}, {"measurement": "Inhibition", "setting": "[2]", "value": 86, "unit": "%"}, {"measurement": "Inhibition", "setting": "[3]", "value": 12, "unit": "%"}]}
{"smiles": "Fc1cccc(Nc2nc(NCc3ccc(OCc4ccccc4)cc3)nc(Nc3cccc(F)c3)n2)c1", "values": [{"measurement": "Inhibition", "setting": "[1]", "value": 84, "unit": "%"}, {"measurement": "Inhibition", "setting": "[2]", "value": 14, "unit": "%"}, {"measurement": "Inhibition", "setting": "[3]", "value": 5, "unit": "%"}]}
{"smiles": "O=C(Cc1ccc[n+]([O-])c1)Nc1cccc(-c2cccc(-c3nc4cc(F)ccc4[nH]3)c2)c1", "values": [{"measurement": "Inhibition", "setting": "[1]", "value": 92, "unit": "%"}, {"measurement": "Inhibition", "setting": "[2]", "value": 98, "unit": "%"}, {"measurement": "Inhibition", "setting": "[3]", "value": 28, "unit": "%"}]}
{"smiles": "COc1cc(C(=O)N2CCN(C(C)C)CC2)ccc1CN(C)CCCCN1CCN(c2cccc(Cl)c2Cl)CC1.Cl", "values": [{"measurement": "Inhibition", "setting": "[1]", "value": 100, "unit": "%"}, {"measurement": "Inhibition", "setting": "[2]", "value": 98, "unit": "%"}, {"measurement": "Inhibition", "setting": "[3]", "value": 79, "unit": "%"}]}
{"smiles": "CC(C)COc1ccc(Cl)cc1Cc1nc(-c2nc3ccc(CN4CCCC4)cc3[nH]2)co1.Cl", "values": [{"measurement": "Inhibition", "setting": "[1]", "value": 100, "unit": "%"}, {"measurement": "Inhibition", "setting": "[2]", "value": 66, "unit": "%"}, {"measurement": "Inhibition", "setting": "[3]", "value": 50, "unit": "%"}]}
{"smiles": "COc1ccc2nc(N3CCN(C(=O)OC(C)(C)C)CC3)nc(NCCCc3ccccc3)c2c1", "values": [{"measurement": "Inhibition", "setting": "[1]", "value": 100, "unit": "%"}, {"measurement": "Inhibition", "setting": "[2]", "value": 95, "unit": "%"}, {"measurement": "Inhibition", "setting": "[3]", "value": 9, "unit": "%"}]}
{"smiles": "Cc1ccccc1C1CCN(C2CCC(NC(=O)c3ccc4c(c3)-c3nocc3C(C)O4)CC2)CC1", "note": "(stereo not given)", "values": [{"measurement": "Inhibition", "setting": "[1]", "value": 88, "unit": "%"}, {"measurement": "Inhibition", "setting": "[2]", "value": 37, "unit": "%"}, {"measurement": "Inhibition", "setting": "[3]", "value": 68, "unit": "%"}]}
{"smiles": "CN(C)CCC1CCCc2ccc(NC(=O)Nc3cccc(Cl)c3Cl)cc21.Cl", "note": "(stereo not given)", "values": [{"measurement": "Inhibition", "setting": "[1]", "value": 93, "unit": "%"}, {"measurement": "Inhibition", "setting": "[2]", "value": 11, "unit": "%"}, {"measurement": "Inhibition", "setting": "[3]", "value": 44, "unit": "%"}]}
